Results published in PubChem BioAssay.
Active and inactive are the calls of the source.

What was measured:
[1] = binders of probe aFSTL3 on microarray, primary screen, stem cell growth factor project, biochemical, small-molecule microarray, fluorescence 635/667 (AID 1064); settings: higher = more signal;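 note: measures binding of the biotinylated anti-FSTL3 antibody to printed compounds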
[2] = binders from COS7 lysate, DM2A8 probe, primary screen, torsin A project, cell lysate, small-molecule microarray, fluorescence 635/667 (AID 1065); settings: higher = more signal, COS7 lysate expressing mutant human TOR1A
[3] = binders of probe aFGF2 on microarray, primary screen, stem cell growth factor project, biochemical, small-molecule microarray, fluorescence 635/667 (AID 1067); settings: higher = more signal;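 note: measures binding of biotinylated aFGF2 protein to printed compounds on slides; z-score merges feature fluorescence and signal-to-noise across triplicate slides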
[4] = binders of probe aFGF10 on microarray, primary screen, stem cell growth factor project, biochemical, small-molecule microarray, fluorescence 635/667 (AID 1071); settings: higher = more signal;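 note: score merges 667 nm spot intensity and signal to noise from triplicate slides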
[5] = biological target: Neurogenic locus notch homolog protein 2 (Homo sapiens) (UniProt Q04721); assay: Notch2 binders on small-molecule microarrays, primary screen, biochemical, small-molecule microarray, 635 nm fluorescence, stem cell growth factors (AID 1073); settings: Notch2 binding, higher = more signal
Neurogenic locus notch homolog protein 2 (Homo sapiens), sequence (Q04721 whole entry, looked up, canonical isoform): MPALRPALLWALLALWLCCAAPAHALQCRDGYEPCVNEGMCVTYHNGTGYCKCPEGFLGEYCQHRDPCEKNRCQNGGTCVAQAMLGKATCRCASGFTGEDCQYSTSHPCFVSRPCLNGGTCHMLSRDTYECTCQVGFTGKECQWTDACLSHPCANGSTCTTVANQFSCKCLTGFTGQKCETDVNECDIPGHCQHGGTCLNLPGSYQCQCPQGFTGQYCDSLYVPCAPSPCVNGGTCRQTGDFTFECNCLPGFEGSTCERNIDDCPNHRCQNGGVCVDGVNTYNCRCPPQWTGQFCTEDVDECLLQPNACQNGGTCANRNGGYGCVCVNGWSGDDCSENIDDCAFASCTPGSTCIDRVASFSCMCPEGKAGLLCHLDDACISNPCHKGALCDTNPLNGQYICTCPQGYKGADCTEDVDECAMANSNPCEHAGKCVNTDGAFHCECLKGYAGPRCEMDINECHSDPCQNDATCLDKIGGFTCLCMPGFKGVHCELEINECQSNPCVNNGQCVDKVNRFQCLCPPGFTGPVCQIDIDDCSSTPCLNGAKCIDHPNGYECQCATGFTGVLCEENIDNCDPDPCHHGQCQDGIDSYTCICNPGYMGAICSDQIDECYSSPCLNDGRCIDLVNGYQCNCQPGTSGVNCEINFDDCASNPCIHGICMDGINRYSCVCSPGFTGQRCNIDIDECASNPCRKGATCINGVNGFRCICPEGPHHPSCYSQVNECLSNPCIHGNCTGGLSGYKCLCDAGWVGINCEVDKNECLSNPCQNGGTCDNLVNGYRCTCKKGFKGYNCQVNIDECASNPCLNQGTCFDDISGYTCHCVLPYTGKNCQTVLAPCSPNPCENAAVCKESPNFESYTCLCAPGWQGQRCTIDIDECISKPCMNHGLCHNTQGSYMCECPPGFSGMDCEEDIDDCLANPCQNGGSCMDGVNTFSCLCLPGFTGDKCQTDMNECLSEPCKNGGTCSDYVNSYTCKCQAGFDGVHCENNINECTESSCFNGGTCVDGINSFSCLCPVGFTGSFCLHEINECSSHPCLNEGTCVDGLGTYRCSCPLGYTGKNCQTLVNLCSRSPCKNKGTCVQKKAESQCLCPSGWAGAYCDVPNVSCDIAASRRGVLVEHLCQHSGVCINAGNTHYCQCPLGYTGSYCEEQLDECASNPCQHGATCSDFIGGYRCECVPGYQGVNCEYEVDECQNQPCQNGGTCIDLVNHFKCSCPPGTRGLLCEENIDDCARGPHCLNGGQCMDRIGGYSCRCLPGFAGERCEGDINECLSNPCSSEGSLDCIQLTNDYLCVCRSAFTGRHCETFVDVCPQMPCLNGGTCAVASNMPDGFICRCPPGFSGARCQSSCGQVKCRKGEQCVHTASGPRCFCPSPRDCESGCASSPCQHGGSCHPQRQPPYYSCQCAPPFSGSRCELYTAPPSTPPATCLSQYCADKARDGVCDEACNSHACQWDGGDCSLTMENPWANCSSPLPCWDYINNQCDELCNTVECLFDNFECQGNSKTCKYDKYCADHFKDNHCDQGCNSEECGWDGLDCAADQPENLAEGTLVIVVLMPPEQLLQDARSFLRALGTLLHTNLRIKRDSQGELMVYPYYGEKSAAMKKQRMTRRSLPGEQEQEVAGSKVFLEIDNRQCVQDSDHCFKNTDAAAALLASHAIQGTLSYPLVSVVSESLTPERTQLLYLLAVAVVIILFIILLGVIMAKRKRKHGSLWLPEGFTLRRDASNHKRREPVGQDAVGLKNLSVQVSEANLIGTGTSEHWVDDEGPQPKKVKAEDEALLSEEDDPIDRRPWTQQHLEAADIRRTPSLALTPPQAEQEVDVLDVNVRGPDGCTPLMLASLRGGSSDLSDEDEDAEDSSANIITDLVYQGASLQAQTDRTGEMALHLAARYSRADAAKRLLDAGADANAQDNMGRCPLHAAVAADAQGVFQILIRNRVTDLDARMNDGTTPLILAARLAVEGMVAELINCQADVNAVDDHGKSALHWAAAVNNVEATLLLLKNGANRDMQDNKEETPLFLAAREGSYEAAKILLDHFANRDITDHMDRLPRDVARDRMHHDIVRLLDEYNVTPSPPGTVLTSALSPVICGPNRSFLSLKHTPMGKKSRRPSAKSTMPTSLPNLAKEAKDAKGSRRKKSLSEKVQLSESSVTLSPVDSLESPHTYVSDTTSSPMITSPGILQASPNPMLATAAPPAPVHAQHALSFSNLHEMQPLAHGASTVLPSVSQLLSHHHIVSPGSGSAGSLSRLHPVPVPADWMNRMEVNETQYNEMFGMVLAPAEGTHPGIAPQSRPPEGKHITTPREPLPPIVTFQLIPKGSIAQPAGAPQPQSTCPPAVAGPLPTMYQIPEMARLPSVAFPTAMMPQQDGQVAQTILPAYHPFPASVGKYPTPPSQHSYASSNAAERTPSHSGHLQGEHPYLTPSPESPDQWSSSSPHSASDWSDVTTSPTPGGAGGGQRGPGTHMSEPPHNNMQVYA

[6] = biological target: Pro-neuregulin-1, membrane-bound isoform (Homo sapiens) (UniProt Q02297); assay: NRG1 binders on small-molecule microarrays, primary screen, psychiatric disease protein project, biochemical, small-molecule microarray, fluorescence 635/667 (AID 1075); settings: NRG1 binding, 635 nm fluorescence, higher = more signal;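 note: score combines 667 nm spot fluorescence with signal to noise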
Pro-neuregulin-1, membrane-bound isoform (Homo sapiens), sequence (Q02297 whole entry, looked up, the tested form may be a part, canonical isoform): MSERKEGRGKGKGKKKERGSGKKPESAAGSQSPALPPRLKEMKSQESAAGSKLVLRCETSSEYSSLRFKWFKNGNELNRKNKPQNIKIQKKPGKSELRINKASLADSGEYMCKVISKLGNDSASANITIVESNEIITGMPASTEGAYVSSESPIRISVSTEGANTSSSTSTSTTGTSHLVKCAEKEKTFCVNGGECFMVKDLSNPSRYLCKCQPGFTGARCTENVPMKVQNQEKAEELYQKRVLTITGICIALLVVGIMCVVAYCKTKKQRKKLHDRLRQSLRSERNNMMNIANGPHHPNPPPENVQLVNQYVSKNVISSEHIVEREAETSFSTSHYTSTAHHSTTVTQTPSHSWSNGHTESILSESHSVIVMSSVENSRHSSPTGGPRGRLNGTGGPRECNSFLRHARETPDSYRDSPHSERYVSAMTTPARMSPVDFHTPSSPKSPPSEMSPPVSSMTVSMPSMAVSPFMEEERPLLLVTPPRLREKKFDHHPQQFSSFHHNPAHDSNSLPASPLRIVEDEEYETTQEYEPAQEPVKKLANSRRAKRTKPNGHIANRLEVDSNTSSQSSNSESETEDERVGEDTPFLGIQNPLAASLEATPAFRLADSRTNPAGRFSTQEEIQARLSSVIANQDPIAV

[7] = system: Neuregulin-1 EGF-like domain; assay: binders of neuregulin-1 EGF-like domain, primary screen, biochemical, small-molecule microarray, 635 nm fluorescence (AID 1081); settings: small-molecule microarray binding, higher = more signal;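 note: binding of the protein to compounds printed on small-molecule microarray slides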
[8] = FRG1 promoter luciferase signal modulators, primary screen, FRG1 inhibition for FSHD, cell-based, C2C12 myotubes, firefly/Renilla luciferase, luminescence (AID 1084); settings: higher = more signal, called active from +8 up or from −8 down
[9] = binders of probe aFST on microarray, primary screen, stem cell growth factor project, biochemical, small-molecule microarray, fluorescence 635/667 (AID 1086); settings: higher = more signal;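 note: score merges 667 nm fluorescence with signal-to-noise of each printed compound spot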
[10] = binders of probe aHhip on microarray, primary screen, stem cell growth factor project, biochemical, small-molecule microarray, fluorescence 635/667 (AID 1087); settings: higher = more signal;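 note: score merges spot fluorescence at 667nm with spot signal to noise ratio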
[11] = system: PRMT1 (protein arginine N-methyltransferase 1); assay: PRMT1 binders on small-molecule microarrays, primary screen, biochemical, small-molecule microarray, 635 nm fluorescence (AID 1088); settings: small-molecule microarray binding, higher = more signal;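 note: binding of Prmt1 protein to compounds spotted on small-molecule microarray slides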
[12] = yeast growth modulation, basal conditions, primary screen, YJM789 clinical isolate, OD600, 24 h (AID 1089);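 note: growth of clinical yeast isolate S. cerevisiae YJM 789 seeded 1000 cells per well; test concentration not given here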; settings: S. cerevisiae YJM789 growth, higher = more signal, called active from +8 up or from −8 down
[13] = fission yeast growth modulation, primary screen, strain 972, OD600, 24 h, no modulator (AID 1090);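 note: basal condition with compound alone and no growth modifier present; test concentration not given here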; settings: S. pombe 972 growth, higher = more signal, called active from +8 up or from −8 down
[14] = S. cerevisiae growth modulation with rapamycin, primary screen, strain BY4716, OD600, 96 h (AID 1091); settings: higher = more signal, called active from +8 up or from −8 down; note: test concentration not given here
[15] = biological target: Torsin-1A-interacting protein 2 (Homo sapiens) (UniProt Q8NFQ8); assay: LULL1 binders on small-molecule microarray, primary screen, cell lysate, human LULL1 lysate, 635/667 nm fluorescence (AID 1092); settings: hLULL1 lysate binding, 635 nm fluorescence, higher = more signal;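 note: probe is lysate of COS7 cells overexpressing human LULL1; score merges per-feature 667 nm fluorescence with signal-to-noise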
Torsin-1A-interacting protein 2 (Homo sapiens), sequence (Q8NFQ8 whole entry, looked up): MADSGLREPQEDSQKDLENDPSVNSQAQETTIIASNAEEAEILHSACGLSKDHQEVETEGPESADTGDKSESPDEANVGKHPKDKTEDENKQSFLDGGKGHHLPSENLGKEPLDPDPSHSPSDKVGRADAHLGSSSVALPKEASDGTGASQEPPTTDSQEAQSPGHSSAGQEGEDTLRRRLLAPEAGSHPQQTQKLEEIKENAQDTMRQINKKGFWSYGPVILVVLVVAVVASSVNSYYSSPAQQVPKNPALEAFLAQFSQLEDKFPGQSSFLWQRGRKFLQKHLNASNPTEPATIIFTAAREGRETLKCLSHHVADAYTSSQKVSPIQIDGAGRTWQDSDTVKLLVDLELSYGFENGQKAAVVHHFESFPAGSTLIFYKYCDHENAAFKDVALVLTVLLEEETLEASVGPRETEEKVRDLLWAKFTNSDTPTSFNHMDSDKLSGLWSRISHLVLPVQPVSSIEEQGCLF

[16] = E. coli growth modulation, two-sided OD650, primary screen, E. coli filamentation project, strain DRC41, 24 h (AID 1093); settings: OD650, 24 h, higher = more signal, called active from +8 up or from −8 down;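 note: MC1000 strain lacking acrAB efflux and sulA so SOS filamentation is blocked; test concentration not given here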
[17] = small-molecule microarray binders of probe aLefty2, primary screen, biochemical, biotinylated probe, 635/667 nm fluorescence (AID 1094); settings: higher = more signal;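 note: score merges spot fluorescence near 667 nm with spot signal-to-noise ratio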
[18] = system: Noggin (protein binding on small-molecule microarray); assay: Noggin binders on small-molecule microarray, primary screen, biochemical, 635/667 nm fluorescence (AID 1095); settings: 635 nm fluorescence, higher = more signal;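 note: score merges 667 nm feature fluorescence with signal to noise over triplicate slides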
[19] = biological target: Neurogenic locus notch homolog protein 3 (Homo sapiens) (UniProt Q9UM47); assay: NOTCH3 binders on small-molecule microarray, primary screen, biochemical, 635/667 nm fluorescence (AID 1096); settings: NOTCH3 binding, 635 nm fluorescence, higher = more signal
[20] = small-molecule microarray binders of probe aEGFR, primary screen, biochemical, biotinylated probe, 635/667 nm fluorescence (AID 1097); settings: higher = more signal;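 note: probe is a biotinylated anti-EGFR antibody binding compounds printed on slides; score combines fluorescence near 667 nm and signal to noise of each spot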

## CC(C)N1CC=CC23O[C@@H]4C=CCCOC(=O)C4[C@H]2C(=O)N(CCCCCCO)[C@@H]3C1=O (stereo not given in full)
[1]
  composite z-score: 0.487
[2]
  composite z-score: -1.93
[3]
  composite z-score: -0.141
[4]
  composite z-score: -0.671
[5]
  composite z-score: -1.17
[6]
  composite z-score: 1.2
[7]
  composite z-score: 0.896
[8]
  z-score: -0.121 (inactive)
[9]
  composite z-score: -0.357
[10]
  composite z-score: -0.236
[11]
  composite z-score: 0.613
[12]
  z-score: 0.653 (inactive)
[13]
  z-score: 0.159 (inactive)
[14]
  z-score: 0.121 (inactive)
[15]
  composite z-score: 1.94
[16]
  z-score: -0.0822 (inactive)
[17]
  composite z-score: -0.233
[18]
  composite z-score: -0.984
[19]
  composite z-score: -0.0917
[20]
  composite z-score: -0.297

## CCOC(=O)[C@H](CC(C)C)NC(=O)CCC1CC(OC(=O)NCc2cccc3ccccc23)CC2(CCCC(COC(=O)NCCN3CCOCC3)O2)O1 (stereo not given in full)
[1]
  composite z-score: -0.589
[2]
  composite z-score: 0.393
[3]
  composite z-score: -0.0788
[4]
  composite z-score: 0.497
[5]
  composite z-score: 0.999
[6]
  composite z-score: 0.442
[7]
  composite z-score: 0.983
[8]
  z-score: 0.986 (inactive)
[9]
  composite z-score: 0.112
[10]
  composite z-score: 0.0176
[11]
  composite z-score: 1.57
[12]
  z-score: -1.26 (inactive)
[13]
  z-score: 0.557 (inactive)
[14]
  z-score: -1.04 (inactive)
[15]
  composite z-score: 2.36
[16]
  z-score: -0.737 (inactive)
[17]
  composite z-score: -0.173
[18]
  composite z-score: 0.344
[19]
  composite z-score: 1.11
[20]
  composite z-score: -0.0828

## O=C1c2ccccc2[C@@]2(Cc3ccccc3N(C3CC3)C2=O)[C@H](c2ccc(CO)cc2)N1Cc1ccccc1C(F)(F)F
[1]
  composite z-score: 0.748
[2]
  composite z-score: -0.686
[3]
  composite z-score: -0.0507
[4]
  composite z-score: 0.157
[5]
  composite z-score: -1.11
[6]
  composite z-score: 0.809
[7]
  composite z-score: -0.0465
[8]
  z-score: -0.455 (inactive)
[9]
  composite z-score: -0.0438
[10]
  composite z-score: 0.151
[11]
  composite z-score: 0.51
[12]
  z-score: -0.104 (inactive)
[13]
  z-score: -0.995 (inactive)
[14]
  z-score: -1.47 (inactive)
[15]
  composite z-score: 1.83
[16]
  z-score: -2.03 (inactive)
[17]
  composite z-score: 0.104
[18]
  composite z-score: -1.31
[19]
  composite z-score: -0.0714
[20]
  composite z-score: -0.171

## CCc1cc2c(nc1CC)CCN(CCC(C)=NOC(C)CN1CCCc3nc(C)c(C)cc31)C2 (stereo not given)
[1]
  composite z-score: 0.271
[2]
  composite z-score: 1.29
[3]
  composite z-score: 0.131
[4]
  composite z-score: 0.16
[5]
  composite z-score: 1.35
[6]
  composite z-score: 0.408
[7]
  composite z-score: 1.17
[8]
  z-score: 1.04 (inactive)
[9]
  composite z-score: 1.15
[10]
  composite z-score: 1.17
[11]
  composite z-score: 1.37
[12]
  z-score: -2.1 (inactive)
[13]
  z-score: -1.74 (inactive)
[14]
  z-score: -1.28 (inactive)
[15]
  composite z-score: 1.41
[16]
  z-score: 0.517 (inactive)
[17]
  composite z-score: 0.696
[18]
  composite z-score: 1.13
[19]
  composite z-score: 0.986
[20]
  composite z-score: 0.391

## Cc1cc2c(nc1C)CCCN2CC(C)ON=C1[C@H]2CCn3c(=O)n(-c4ccccc4)c(=O)n3[C@H]2[C@H](O)[C@@H]2O[C@H]12 (stereo not given in full)
[1]
  composite z-score: -0.335
[2]
  composite z-score: 0.533
[3]
  composite z-score: 0.0477
[4]
  composite z-score: 0.73
[5]
  composite z-score: 0.36
[6]
  composite z-score: 0.0785
[7]
  composite z-score: 1.1
[8]
  z-score: -0.325 (inactive)
[9]
  composite z-score: 0.265
[10]
  composite z-score: -0.194
[11]
  composite z-score: 1.51
[12]
  z-score: -0.706 (inactive)
[13]
  z-score: -0.829 (inactive)
[14]
  z-score: -0.115 (inactive)
[15]
  composite z-score: 1.42
[16]
  z-score: -0.414 (inactive)
[17]
  composite z-score: -0.138
[18]
  composite z-score: 0.725
[19]
  composite z-score: 1.01
[20]
  composite z-score: -0.0141

## CCN1C(=O)[C@H]2[C@H]3[C@H](O)[C@H](O)CC(=NOC[C@@H](C)[C@H](OCc4ccccc4)C(C)C)[C@@H]3CC[C@H]2C1=O
[1]
  composite z-score: -0.468
[2]
  composite z-score: 1.28
[3]
  composite z-score: -0.128
[4]
  composite z-score: 0.523
[5]
  composite z-score: 0.399
[6]
  composite z-score: 1.24
[7]
  composite z-score: 0.221
[8]
  z-score: 0.199 (inactive)
[9]
  composite z-score: 0.0662
[10]
  composite z-score: -0.169
[11]
  composite z-score: 0.607
[12]
  z-score: -1.05 (inactive)
[13]
  z-score: -4.13 (inactive)
[14]
  z-score: -0.673 (inactive)
[15]
  composite z-score: 0.8
[16]
  z-score: 0.568 (inactive)
[17]
  composite z-score: -0.145
[18]
  composite z-score: 0.355
[19]
  composite z-score: 0.457
[20]
  composite z-score: -0.0936

## C=CC[C@@H]1C=C[C@H](ON=C(C)CCN2CCc3nc(CC)c(CC)cc3C2)[C@@H](CO)O1
[1]
  composite z-score: 0.332
[2]
  composite z-score: 1.43
[3]
  composite z-score: -0.0593
[4]
  composite z-score: -0.21
[5]
  composite z-score: 0.0383
[6]
  composite z-score: -0.21
[7]
  composite z-score: 0.987
[8]
  z-score: 2.55 (inactive)
[9]
  composite z-score: 0.553
[10]
  composite z-score: -0.123
[11]
  composite z-score: 1.21
[12]
  z-score: -1.12 (inactive)
[13]
  z-score: -0.0455 (inactive)
[14]
  z-score: -0.384 (inactive)
[15]
  composite z-score: 1.07
[16]
  z-score: 0.544 (inactive)
[17]
  composite z-score: 0.0522
[18]
  composite z-score: 0.981
[19]
  composite z-score: 0.717
[20]
  composite z-score: -0.0435

## CN1C(=O)C2C=CC(C(O)c3ccc(I)cc3)N(NC(=O)OC(C)(C)C)C2C1=O (stereo not given)
[1]
  composite z-score: 0.108
[2]
  composite z-score: -0.0004
[3]
  composite z-score: 0.111
[4]
  composite z-score: 0.652
[5]
  composite z-score: 1.68
[6]
  composite z-score: 1.69
[7]
  composite z-score: 1.38
[8]
  z-score: -3.23 (inactive)
[9]
  composite z-score: 1.18
[10]
  composite z-score: -0.0994
[11]
  composite z-score: 0.896
[12]
  z-score: 0.725 (inactive)
[13]
  z-score: -0.424 (inactive)
[14]
  z-score: 0.931 (inactive)
[15]
  composite z-score: 3.21
[16]
  z-score: -1.07 (inactive)
[17]
  composite z-score: 0.0607
[18]
  composite z-score: 0.17
[19]
  composite z-score: 1.04
[20]
  composite z-score: 0.157

## CC(C)(C)N1C(=O)[C@H]2[C@H]3[C@H](O)[C@H](O)CC(=NO[C@@H]4O[C@H](CO)[C@@H](O)[C@H](O)[C@H]4O)[C@@H]3CC[C@H]2C1=O
[1]
  composite z-score: -0.549
[2]
  composite z-score: -0.151
[3]
  composite z-score: -0.0854
[4]
  composite z-score: 0.705
[5]
  composite z-score: 0.572
[6]
  composite z-score: 0.722
[7]
  composite z-score: 1.08
[8]
  z-score: 0.677 (inactive)
[9]
  composite z-score: 0.135
[10]
  composite z-score: -0.0994
[11]
  composite z-score: 1.49
[12]
  z-score: -0.233 (inactive)
[13]
  z-score: -0.113 (inactive)
[14]
  z-score: -1.47 (inactive)
[15]
  composite z-score: 1.97
[16]
  z-score: 0.637 (inactive)
[17]
  composite z-score: -0.217
[18]
  composite z-score: 0.564
[19]
  composite z-score: 0.794
[20]
  composite z-score: -0.0229

## CCOC(=O)NN=C1C[C@@H](O)[C@@H](O)[C@@H]2[C@@H]3C(=O)N(C(C)(C)C)C(=O)[C@@H]3CC[C@@H]12
[1]
  composite z-score: -0.295
[2]
  composite z-score: 0.721
[3]
  composite z-score: 0.0014
[4]
  composite z-score: 0.177
[5]
  composite z-score: 0.394
[6]
  composite z-score: -0.904
[7]
  composite z-score: -1.83
[8]
  z-score: -0.0445 (inactive)
[9]
  composite z-score: 0.577
[10]
  composite z-score: -0.0994
[11]
  composite z-score: -0.172
[12]
  z-score: -1.04 (inactive)
[13]
  z-score: 0.213 (inactive)
[14]
  z-score: -0.626 (inactive)
[15]
  composite z-score: -0.786
[16]
  z-score: 0.572 (inactive)
[17]
  composite z-score: -0.0569
[18]
  composite z-score: 0.261
[19]
  composite z-score: -0.861
[20]
  composite z-score: 0.0021
